Sampled rows, rich in hits. Any-hit rate of the full collection: about 9.9%.
SW480 rereplic: induces DNA re-replication in SW480 colon adenocarcinoma cells; Potency, µM (highest dose often 46.1 µM), inactives show at the top dose re-replication activation, hits mostly activators; SW480 DNA re-replication, Hoechst DNA content imaging, 48 h; hit rate 1.8% among 340,000; AID 624297; note: potency is the fitted concentration of half-maximal effect; % of control where 0% means no effect; nearly all actives have a fitted effect of over 55% in size
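Quantitative HTS format with DMSO vehicle controls; 48 hr drug incubation at 37 C, then 40 min Hoechst staining and scanning imager measurement at 405 nm excitation.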
MCF10A rerep: DNA re-replication induction in MCF 10a cells. MCF 10A DNA re-replication, Hoechst nuclear intensity, 48 h. Potency, µM (doses to about 46.1 µM), for inactives: at the highest dose activity, positive = re-replication, hits mostly activators. hit rate 2.9% among 350,000; note: potency is the fitted concentration of half-maximal effect; % of control where 0% means no effect; nearly all actives have a fitted effect of over 50% in size
KB-V1 MDR tox: KB-V1 MDR subline cytotoxicity; hit rate 3.4% among 400,000; KB-V1 MDR cells viability, CellTiter-Glo, 72 h; AID 1347076; Potency, µM (highest dose often 46.1 µM), hits mostly cytotoxic; note: potency is the fitted concentration of half-maximal effect; % is set by controls: 0 for no effect and ±100 for the full control effect; nearly all actives have a fitted effect of over 60% in size
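Compound-treated KB-V1 multidrug-resistant cells, 72 h, 37 degrees C; viability by CellTiter-Glo. Fitted qHTS curves give the values.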
IL-1B inflam inh: inflammasome signaling inhibition, IL-1 beta readout. AID 743279. hit rate 4.7% among 360,000. activity change, % at 57.5 µM. THP-1 LPS/ATP IL-1B secretion, AlphaLISA, 16 h; stronger effect = lower value; in the data active = activity change below about -50%; inconclusive = mostly about -30% to -49%; note: % is set by controls: 0 for no effect and ±100 for the full control effect
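Secreted IL-1B measured by AlphaLISA bead assay after 16 h compound exposure of THP-1 cells; compounds (final up to 57.5 uM) added 1 h before LPS (250 ng/mL) and ATP (1.25 mM) stimulation; lower signal means less secretion.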
KB-3-1 cytotox: kills parental KB-3-1 adenocarcinoma cells; KB-3-1 viability, CellTiter-Glo ATP luminescence, 72 h; Potency, µM (highest dose often 46.1 µM), hits mostly cytotoxic; hit rate 1.4% among 400,000; AID 1347075; note: potency is the fitted concentration of half-maximal effect; % is set by controls: 0 for no effect and ±100 for the full control effect; nearly all actives have a fitted effect of over 60% in size
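Parental KB-3-1 viability, qHTS format: 72 h compound exposure, 37 °C; CellTiter-Glo; media-only wells and DMSO plates as controls; concentration-effect fits on corrected data.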
Numbers without * were called inactive. Unless noted, calls come from the whole dose curve; as a rule, active = well fitted curve in the direction sought with a large enough effect; inconclusive = small, poorly fitted or top-dose-only effect, or another doubt; inactive = no such curve, though single readings can be large; an effect the other way counts as inactive or inconclusive.

What do the screens show for `C[C@]12CC[C@@H]3c4cc(O)c(O)cc4CC[C@H]3[C@@H]1CC[C@@H]2O`?
SW480 rereplic: inconclusive; MCF10A rerep: 26µM*; KB-V1 MDR tox: 13µM*; IL-1B inflam inh: -15; KB-3-1 cytotox: 6.5µM*

Results for CCc1nc(SC)ncc1C(=O)Nc1ccc(Cl)cc1C(=O)c1ccccc1 ?
KB-V1 MDR tox: inactive; KB-3-1 cytotox: inactive

What do the screens show for `COCCNC(=O)c1c(N)n(CCC(C)C)c2nc3ccccc3nc12`?
SW480 rereplic: inconclusive; MCF10A rerep: 3.3µM*; KB-V1 MDR tox: 16µM*; IL-1B inflam inh: -116*; KB-3-1 cytotox: inactive

What do the screens show for `Fc1ccc(CNCCc2ccccc2)cc1`?
SW480 rereplic: 1%; MCF10A rerep: 0%; KB-V1 MDR tox: inactive; IL-1B inflam inh: -20; KB-3-1 cytotox: inactive

How did CC1(C)c2[nH]c3ccccc3c2C[C@@H]2C(=O)N(Cc3ccccc3F)C(=O)N21 do in these assays?
SW480 rereplic: -3%; MCF10A rerep: inconclusive; KB-V1 MDR tox: inconclusive; KB-3-1 cytotox: inconclusive

How did O=C(C(=C1N(Cc2ccc(Cl)nc2)CCN1Cc1ccc(Cl)nc1)[N+](=O)[O-])C(Cl)Cl do in these assays?
SW480 rereplic: 20%; MCF10A rerep: inconclusive; KB-V1 MDR tox: inactive; IL-1B inflam inh: -71*; KB-3-1 cytotox: inactive

How did c1ccc(CNc2c3c(nc4ccccc24)CCC3)cc1 do in these assays?
SW480 rereplic: 14%; MCF10A rerep: inconclusive; KB-V1 MDR tox: inconclusive; IL-1B inflam inh: -93*; KB-3-1 cytotox: inconclusive

What do the screens show for `Cc1cccc(-c2nn3c(=O)cc(CN4CCN(C(=O)COc5ccc(Cl)cc5)CC4)nc3s2)c1`?
KB-V1 MDR tox: inactive; KB-3-1 cytotox: inactive

How did COc1ccc(C(=O)CN2CCOCC2)cc1 do in these assays?
KB-V1 MDR tox: inactive; KB-3-1 cytotox: inactive

What do the screens show for `O=C(CSc1nnc(NC(=O)c2ccccc2F)s1)NCc1ccc(F)cc1`?
SW480 rereplic: inconclusive; MCF10A rerep: 6%; KB-V1 MDR tox: inactive; IL-1B inflam inh: 0; KB-3-1 cytotox: inactive

How did CC1(C)OC(c2ccccc2)=C/C(=C/C=C2C(=O)NC(=O)NC2=O)O1 do in these assays?
SW480 rereplic: 18µM*; MCF10A rerep: 18µM*; KB-V1 MDR tox: inactive; IL-1B inflam inh: -5; KB-3-1 cytotox: inconclusive

How did CCOC(=O)c1c(NS(=O)(=O)c2ccccc2)n(CCCOC)c2nc3ccccc3nc12 do in these assays?
SW480 rereplic: inconclusive; MCF10A rerep: 13%; KB-V1 MDR tox: inactive; IL-1B inflam inh: -96*; KB-3-1 cytotox: inactive

How did Cc1ccccc1NP(=O)(Oc1ccccc1F)Oc1ccccc1F do in these assays?
SW480 rereplic: -4%; MCF10A rerep: 4%; KB-V1 MDR tox: inactive; IL-1B inflam inh: 4; KB-3-1 cytotox: inactive

What do the screens show for `Cc1cc2c(s1)Nc1ccccc1N=C2N1CCN(C)CC1`?
SW480 rereplic: -41%; MCF10A rerep: inconclusive; KB-V1 MDR tox: inactive; IL-1B inflam inh: -18; KB-3-1 cytotox: inactive

What do the screens show for `CCOC(=O)C(O)(c1ccc(N(CC)S(=O)(=O)c2ccc(C)cc2)cc1)C(F)(F)F` (stereo not given)?
SW480 rereplic: inconclusive; MCF10A rerep: inconclusive; KB-V1 MDR tox: 18µM*; IL-1B inflam inh: -12; KB-3-1 cytotox: inactive

Results for COC(=O)C1=CO[C@@H](OC2OC(CO)C(O)C(O)C2O)[C@@H]2C(CO)=CC[C@H]12 (stereo not given in full) ?
SW480 rereplic: 2%; MCF10A rerep: -11%; KB-V1 MDR tox: inconclusive; IL-1B inflam inh: 23; KB-3-1 cytotox: inactive

Results for O=c1[nH]c2ccccc2n1C1CCN(C(CCc2ccccc2)c2nnnn2Cc2ccccc2)CC1 (stereo not given) ?
KB-V1 MDR tox: 6.5µM*; IL-1B inflam inh: -93*; KB-3-1 cytotox: inconclusive

Results for CCCCC1(CC)COP(=O)(OCC(Cl)(Cl)Cl)OC1 (stereo not given) ?
SW480 rereplic: -2%; MCF10A rerep: 2%; KB-V1 MDR tox: inactive; IL-1B inflam inh: 1; KB-3-1 cytotox: inactive

What do the screens show for `O=C(CNC(=O)c1ccccc1)NCC(=O)OCC(=O)c1ccc([N+](=O)[O-])cc1`?
SW480 rereplic: -2%; MCF10A rerep: 0%; KB-V1 MDR tox: inactive; IL-1B inflam inh: 0; KB-3-1 cytotox: inactive

What do the screens show for `Nc1c(C(=O)NCC2CCCO2)c2nc3ccccc3nc2n1Cc1ccco1` (stereo not given)?
SW480 rereplic: 13µM*; MCF10A rerep: 2.6µM*; KB-V1 MDR tox: inactive; IL-1B inflam inh: -71*; KB-3-1 cytotox: inactive

How did CCN1CCN(c2cc(N3CCCC3)c([N+](=O)[O-])cc2F)CC1 do in these assays?
SW480 rereplic: 38%; MCF10A rerep: 2%; KB-V1 MDR tox: inconclusive; IL-1B inflam inh: -7; KB-3-1 cytotox: inactive

How did Clc1ccc(C2(Cn3cncn3)OCCO2)c(Cl)c1 do in these assays?
SW480 rereplic: 2%; MCF10A rerep: 5%

Results for O=C(O)CSCC(=O)N(Cc1ccccc1)c1nc(-c2ccccc2)c(-c2ccccc2)s1 ?
SW480 rereplic: 12%; MCF10A rerep: inconclusive; KB-V1 MDR tox: inactive; IL-1B inflam inh: 15; KB-3-1 cytotox: inactive

What do the screens show for `COc1cc(CN2CC(C)OC(C)C2)cc(OC)c1` (stereo not given)?
SW480 rereplic: inconclusive; MCF10A rerep: -4%; KB-V1 MDR tox: inactive; IL-1B inflam inh: -1; KB-3-1 cytotox: inactive

What do the screens show for `C[C@H]1CC2C3CC=C4C[C@@H](O)CC[C@]4(C)C3CC[C@]2(C)[C@H]1O` (stereo not given in full)?
SW480 rereplic: -4%; MCF10A rerep: inconclusive; KB-V1 MDR tox: 18µM*; IL-1B inflam inh: 69; KB-3-1 cytotox: inactive

Results for Cc1c(C(=O)N2CCC3(CC2)OCCO3)sc2ncnc(N3CCN(c4ccccn4)CC3)c12 ?
SW480 rereplic: 3%; MCF10A rerep: -3%; KB-V1 MDR tox: inactive; IL-1B inflam inh: -81*; KB-3-1 cytotox: inactive

Results for Cc1cccc(NP(=O)(Oc2ccccc2)Oc2ccccc2)c1C ?
SW480 rereplic: inconclusive; MCF10A rerep: inconclusive; KB-V1 MDR tox: inconclusive; IL-1B inflam inh: -89*; KB-3-1 cytotox: inconclusive

High-throughput results from PubChem BioAssay.
